The results in this text go back to PubChem BioAssay (Tox21).

Records with an inconclusive call do not appear. Active and inactive are the calls of the source. Calls come from the whole dose curve; as a rule, active = well fitted cell-killing curve with a large enough effect in the repeat runs; inconclusive = weak or mixed curves, or effect the other way; inactive = no such curve, though single readings can be large or run the other way.
% is set by controls: 0 for no effect and ±100 for the full control effect; potency is the fitted concentration of half-maximal effect.

This assay in a line: Caspase-3/7 induction in CHO-K1 cells by small molecules, qHTS cell viability counter screen (AID 1346979). Note: nearly all actives have a fitted effect of over 35% in size. The settings on record: CellTiter-Fluor fluorescence, 17 h; series mostly up to 92.4 µM; activity change, negative = cytotoxicity: at the top concentration. An outline of the steps:
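Following a 5hr settling period, CHO-K1 cells at 1,500 per well received DMSO-dissolved compounds. Cell viability was quantified 16hr later by CellTiter-Fluor fluorescence, measured after 1hr with reagent at 37C.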
For orientation: In qHTS, concentration-response curves come from the screen itself.
For the compound `CCN(CC)C(=O)/C(C#N)=C/c1cc(O)c(O)c([N+](=O)[O-])c1`, the Potency is 26.6 µM (active).
Turning to `C[C@@H]1C[C@H]2[C@@H]3CCC4=CC(=O)C=C[C@]4(C)[C@@]3(F)[C@@H](O)C[C@]2(C)[C@@]1(O)C(=O)COP(=O)(O)O`, the “activity change, negative = cytotoxicity” value is 8.83% (inactive).
On the same count and under the same terms, to `CCOC(=O)c1c(N)sc2c1CCN(Cc1ccccc1)C2` belongs 9.13% [at 42.5 µM] (inactive); to `CC[C@@H](CO)NCCN[C@@H](CC)CO`, 6.56% [at 42.5 µM] (inactive); to `CCOC(=O)c1ccc(NC(=O)CN2CCCCC2)cc1`, 5.01% [at 42.5 µM] (inactive).
Turning to `CC(=O)OCC(C)C`, the “activity change, negative = cytotoxicity” value is 5.94% (inactive).
Still for that read-out and setting: to `O=S(=O)(O)CO` belongs 4.84% (inactive); to `CCCCCCCCCCCSCC(=O)O`, -0.164% (inactive); to `COc1cc(NC(C)CCCN)c2ncccc2c1` (stereo not drawn), -13.4% [at 42.5 µM] (inactive).
On the same count and under the same terms, with `CC(C)OC(=O)c1ccccc1C(=O)OC(C)C` the figure was 6.47% (inactive); with `Cc1ccccc1S(N)(=O)=O`, 12.1% (inactive).
Turning to `COc1cc(S(=O)(=O)Nc2ccccc2)c(OC)cc1N`, the “activity change, negative = cytotoxicity” value was -0.163% (inactive).
For the compound `COC1CCC=CO1` (stereo not drawn), the “activity change, negative = cytotoxicity” value is 3.38% (inactive).
Still for that read-out and setting: to `O=C1NC(=O)c2cccc3cccc1c23` belongs -1.25% (inactive); to `c1ccc2sc(SSc3nc4ccccc4s3)nc2c1`, 8.61% [at 19 µM] (inactive).
The same measure, in the same setting: to `NC(=O)c1ccccc1[N+](=O)[O-]` belongs 9.32% (inactive); to `O=C1OC(=O)c2c(Br)c(Br)c(Br)c(Br)c21`, 10.7% (inactive).
For the compound `CCCCCC`, the “activity change, negative = cytotoxicity” value is 2.54% (inactive).
Same read-out and setting: to `CC[C@H]1OC(=O)[C@H](C)[C@@H](O[C@H]2C[C@@](C)(OC)[C@@H](O)[C@H](C)O2)[C@H](C)[C@@H](O[C@@H]2O[C@H](C)C[C@H](N(C)C)[C@H]2O)[C@](C)(O)C[C@@H](C)CN(C)[C@H](C)[C@@H](O)[C@]1(C)O` belongs 2.55% [at 42.5 µM] (inactive).
As to `Cc1ccc(Nc2c(F)cccc2Cl)c(CC(=O)O)c1`, the “activity change, negative = cytotoxicity” value was 6% [at 42.5 µM] (inactive).
On the same count and under the same terms, with `c1ccc(CCCc2ccncc2)cc1` the figure was -7.52% (inactive); with `CC(C)c1ccc(C(=O)N=C(N)N)cc1S(C)(=O)=O`, 2.96% [at 42.5 µM] (inactive).
For the compound `COC(=O)C1=C(C)NC(C)=C(C(=O)OC(C)(C)CN(C)CCC(c2ccccc2)c2ccccc2)C1c1cccc([N+](=O)[O-])c1` (stereo not drawn), the Potency is 16.8 µM (active).
`O=c1[nH]c2cc(C(F)(F)F)c(N3CCOCC3)cc2n(CP(=O)(O)O)c1=O`: the “activity change, negative = cytotoxicity” value is 8.08% [at 42.5 µM] (inactive).
Same read-out and setting: with `C1CCCCC1` the figure was 0.473% (inactive); with `C1=CCC2CC=CC2C1` (stereo not drawn), -1.69% (inactive).
With `CN1CCCN(C(c2ccccc2)c2ccc(Cl)cc2)CC1` (stereo not drawn), the Potency is 26.6 µM (active).
Take `CC(CN(CCN(CC(C)OCCO)CC(C)OCCO)CC(C)OCCO)OCCO` (stereo not drawn): the “activity change, negative = cytotoxicity” value was -2.43% (inactive).
